Laboratory results as given in PubChem BioAssay AID2108 (National Center for Advancing Translational Sciences (NCATS), 2009).
Results filed as inconclusive are left out. A number with no mark means an inactive call. The call rests on the fitted dose curve; in most records, active means well fitted curve in the direction sought with a large enough effect; inconclusive means small, poorly fitted or top-dose-only effect, or effect the other way, or another doubt; inactive means no such curve, though single readings can be large or run the other way.

Target: Alpha-galactosidase A (Homo sapiens) (UniProt P06280)
Sequence (P06280 32-429 limits assumed): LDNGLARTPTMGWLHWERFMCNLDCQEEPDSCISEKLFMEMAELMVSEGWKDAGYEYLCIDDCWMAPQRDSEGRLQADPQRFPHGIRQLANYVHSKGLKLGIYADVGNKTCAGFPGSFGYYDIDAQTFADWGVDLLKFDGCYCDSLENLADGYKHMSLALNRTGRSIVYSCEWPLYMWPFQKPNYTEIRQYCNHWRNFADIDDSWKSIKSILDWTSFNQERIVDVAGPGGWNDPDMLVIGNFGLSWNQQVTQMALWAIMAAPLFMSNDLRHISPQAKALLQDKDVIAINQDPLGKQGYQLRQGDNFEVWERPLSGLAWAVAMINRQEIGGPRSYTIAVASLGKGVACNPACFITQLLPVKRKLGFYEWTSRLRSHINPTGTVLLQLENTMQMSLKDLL
Assay: Confirmation of Inhibitors of Human alpha-Galactosidase Using Spleen Homogenate; further: 0% is about no effect
Conditions: alpha-galactosidase enzyme activity; series mostly up to 56.2 µM; activity change: at the top concentration
Outline: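 Human spleen homogenate (1 ug) with 1 mM 4-methylumbelliferyl-alpha-D-galactopyranoside in citrate-phosphate pH 5.0, 0.01% Tween-20, 37C 40 min; compounds 0.5 nM–58 uM final. Stopped at pH 10, fluorescence Ex 365/Em 440; AC50 from Hill fits.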

Row | SMILES | activity change
1 | Oc1ccccc1C1CC(c2cccs2)=NC(c2ccc(Cl)cc2)N1 (stereo unspecified) | 2.01%
2 | O=c1oc2ccccc2cc1-c1nc2c(s1)CCc1ccccc1-2 | 3.53%
3 | CCCCN1C[C@H](O)[C@@H](O)[C@H](O)[C@H]1CO | -5.54%
4 | O=C1NC[C@@H](Cc2cccc3ccccc23)N(CCc2cc(C(F)(F)F)cc(C(F)(F)F)c2)C1=O | -5.01%
5 | O=C(c1cc2c(ccc3ccccc32)oc1=O)N1CCN(CCO)CC1 | 14.3% [at 23.6 µM]
6 | CC1=CC(=C2C=CC(=O)C=C2)C=C(C)N1C | -1.91% [at 23.6 µM]
7 | O=C1CCCC/C1=C\Nc1ccc(O)cc1 | -3.18%
8 | COC(=O)c1ccccc1S(=O)(=O)N1CCOCC1 | -15.4%
9 | COc1ccccc1N1CCN(C(c2cccs2)C(C)NC(=O)c2cccs2)CC1 (stereo unspecified) | 0.409% [at 23.6 µM]
10 | CN(CCO)S(=O)(=O)c1ccc2c(c1)C(=NNC(N)=O)c1cc(S(=O)(=O)N(C)CCO)ccc1-2 | 2.47%
11 | CCc1sc(-c2cc3ccc(O)cc3oc2=O)nc1-c1cc(C)ccc1C | 16.4%
12 | O=C(O)c1c[nH]c2ccc(S(=O)(=O)N3CCOCC3)cc12 | -1.11%
13 | O=C(NCC1CCOCC1)c1ccc2nc(Cc3cccc(Cl)c3)oc2c1 | -6.97%
14 | Cc1ccc2c(=O)c3ccccc3n(CCCN)c2c1C | -8.95%
15 | COc1cc(-c2cc(N3C(=O)Nc4ccccc4N3O)n[nH]2)cc(OC)c1OC | 6.53% [at 23.6 µM]
16 | Cc1sc(-c2cc3cc(Br)ccc3oc2=O)nc1-c1ccccc1 | 17.2%
17 | CCc1ccc(-c2nc(-c3cc4ccc(OC(C)=O)cc4oc3=O)sc2C)cc1 | 2.98%
18 | O=c1ccc2cc(O)c(O)cc2o1 | 5.16%

Row | SMILES | activity change
19 | CCn1c2ccccc2c2nnc(NN)nc21 | -2.78%
20 | O=S(=O)(c1ccccc1)N1CCNCC1 | 12.7%
21 | O=C(COc1ccc2ccccc2c1)N1CCN(C(=O)c2ccco2)CC1 | 8.9% [at 23.6 µM]
22 | COc1cc(CN2CCC(CO)(Cc3cccc(C(F)(F)F)c3)CC2)ccc1F | -4.41%
23 | O=C(Nc1nnc(-c2cccc(F)c2)s1)Nc1ccccc1F | 13.6%
24 | COCCNc1c(-c2ccc(O)cc2)nc2ccc(Cl)cn12 | -5.9%
25 | O=NOc1ccc(/C=C/c2nccc3c2[nH]c2ccccc23)cc1 | 5.65%
26 | O=c1[nH]c2ccccc2nc1/C=C/c1ccc2c(c1)OCO2 | 5.28%
27 | CCC(C)Nc1nc(-c2cccc(OC)c2O)nc2ccccc12 (stereo unspecified) | 1.98%
28 | COc1cccc2cc(-c3nc(-c4ccccc4)c(C)s3)c(=O)oc12 | 6.7%
29 | Cc1ccccc1S(=O)(=O)N1CCOCC1 | 3.91%
30 | CC(=O)N1CCN(c2ccc(NCc3ccc(C)cc3)cc2)CC1 | -3.79%
31 | Nc1c(NCCN2CCCCC2)c2ccccc2oc1=O | -3.82%
32 | Cc1ccc(/C=N\Nc2nc3ccc(Cl)cc3[nH]2)o1 | -0.392%
33 | O=C(c1ccccc1)N1CCN(C(=O)N(c2ccccc2)c2ccccc2)CC1 | 3.27%
34 | O=S(=O)(c1ccccc1)N1CCN(S(=O)(=O)c2ccccc2)CC1 | 1.73%
35 | COc1cc([C@@H]2c3cc4c(cc3[C@@H](OC3OC5COC(C)OC5C(O)C3O)[C@H]3COC(=O)[C@H]23)OCO4)cc(OC)c1O (stereo partly specified) | -6.56%
36 | Brc1ccc(C=Nc2ccc(Nc3ccccc3)cc2)s1 | -2.92%
